Consider 16 compounds from ChEMBL document CHEMBL1961873, “Compounds: GSK PKIS; Assays: Nanosyn kinase panel” (2012).

Where “and” joins values, the source holds several entries; their conditions need not be identical. Equal entries are not always repeated.

Assay [1] concerns the target Fibroblast growth factor receptor 4 (Homo sapiens) (UniProt P22455). The following applies: at 1 µM.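 Also: reported figure is the averaged percent inhibition of FGFR4, from the GSK PKIS kinase screening panel.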
Assay [2] addresses Tyrosine-protein kinase Fgr (Homo sapiens) (UniProt P09769). As to conditions: at 0.1 µM.
For assay [3] the target is unchanged. As to conditions: at 1 µM.
Assay [4] concerns the target Vascular endothelial growth factor receptor 1 (Homo sapiens) (UniProt P17948). The following applies: at 0.1 µM.
Assay [5] has the same target. The following applies: at 1 µM.
Assay [6] deals with Receptor-type tyrosine-protein kinase FLT3 (Homo sapiens) (UniProt P36888). The following applies: at 0.1 µM.
Assay [7] shares this target. As to conditions: at 1 µM.
Assay [8] relates to T1, Receptor-type tyrosine-protein kinase FLT3 (Homo sapiens), P36888 [D835Y].
T1 sequence (whole entry): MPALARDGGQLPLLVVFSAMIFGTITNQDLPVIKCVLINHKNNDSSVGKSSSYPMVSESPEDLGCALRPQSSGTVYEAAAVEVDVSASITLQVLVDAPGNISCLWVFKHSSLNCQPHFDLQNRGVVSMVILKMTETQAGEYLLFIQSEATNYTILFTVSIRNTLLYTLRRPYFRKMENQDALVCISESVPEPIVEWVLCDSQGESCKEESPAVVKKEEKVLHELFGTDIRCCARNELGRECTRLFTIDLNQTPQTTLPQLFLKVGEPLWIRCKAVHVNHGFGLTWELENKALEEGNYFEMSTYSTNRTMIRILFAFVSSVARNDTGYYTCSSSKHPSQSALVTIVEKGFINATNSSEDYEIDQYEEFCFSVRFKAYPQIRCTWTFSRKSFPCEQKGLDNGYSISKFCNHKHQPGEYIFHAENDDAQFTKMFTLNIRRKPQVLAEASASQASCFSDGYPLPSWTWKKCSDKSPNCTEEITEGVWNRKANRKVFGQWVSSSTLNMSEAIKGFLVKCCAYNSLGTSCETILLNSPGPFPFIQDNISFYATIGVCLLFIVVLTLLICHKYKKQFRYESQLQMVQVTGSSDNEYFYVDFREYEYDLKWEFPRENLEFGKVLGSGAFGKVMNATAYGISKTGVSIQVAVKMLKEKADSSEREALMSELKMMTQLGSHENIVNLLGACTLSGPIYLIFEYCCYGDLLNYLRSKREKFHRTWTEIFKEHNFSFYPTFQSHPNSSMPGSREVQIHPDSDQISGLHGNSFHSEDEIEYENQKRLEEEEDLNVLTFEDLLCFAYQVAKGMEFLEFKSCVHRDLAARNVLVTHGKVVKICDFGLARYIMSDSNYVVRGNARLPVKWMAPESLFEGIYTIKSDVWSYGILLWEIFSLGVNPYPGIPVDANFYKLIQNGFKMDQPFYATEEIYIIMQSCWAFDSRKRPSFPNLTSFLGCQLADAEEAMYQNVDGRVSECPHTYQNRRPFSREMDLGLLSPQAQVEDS
As to conditions: at 0.1 µM.

In assay [9] the target is Non-receptor tyrosine-protein kinase TYK2 (Homo sapiens) (UniProt P29597). As to conditions: at 1 µM.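 Also: values are mean percent inhibition of TYK2 kinase.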
Sequence of Non-receptor tyrosine-protein kinase TYK2 (Homo sapiens) (P29597 whole entry): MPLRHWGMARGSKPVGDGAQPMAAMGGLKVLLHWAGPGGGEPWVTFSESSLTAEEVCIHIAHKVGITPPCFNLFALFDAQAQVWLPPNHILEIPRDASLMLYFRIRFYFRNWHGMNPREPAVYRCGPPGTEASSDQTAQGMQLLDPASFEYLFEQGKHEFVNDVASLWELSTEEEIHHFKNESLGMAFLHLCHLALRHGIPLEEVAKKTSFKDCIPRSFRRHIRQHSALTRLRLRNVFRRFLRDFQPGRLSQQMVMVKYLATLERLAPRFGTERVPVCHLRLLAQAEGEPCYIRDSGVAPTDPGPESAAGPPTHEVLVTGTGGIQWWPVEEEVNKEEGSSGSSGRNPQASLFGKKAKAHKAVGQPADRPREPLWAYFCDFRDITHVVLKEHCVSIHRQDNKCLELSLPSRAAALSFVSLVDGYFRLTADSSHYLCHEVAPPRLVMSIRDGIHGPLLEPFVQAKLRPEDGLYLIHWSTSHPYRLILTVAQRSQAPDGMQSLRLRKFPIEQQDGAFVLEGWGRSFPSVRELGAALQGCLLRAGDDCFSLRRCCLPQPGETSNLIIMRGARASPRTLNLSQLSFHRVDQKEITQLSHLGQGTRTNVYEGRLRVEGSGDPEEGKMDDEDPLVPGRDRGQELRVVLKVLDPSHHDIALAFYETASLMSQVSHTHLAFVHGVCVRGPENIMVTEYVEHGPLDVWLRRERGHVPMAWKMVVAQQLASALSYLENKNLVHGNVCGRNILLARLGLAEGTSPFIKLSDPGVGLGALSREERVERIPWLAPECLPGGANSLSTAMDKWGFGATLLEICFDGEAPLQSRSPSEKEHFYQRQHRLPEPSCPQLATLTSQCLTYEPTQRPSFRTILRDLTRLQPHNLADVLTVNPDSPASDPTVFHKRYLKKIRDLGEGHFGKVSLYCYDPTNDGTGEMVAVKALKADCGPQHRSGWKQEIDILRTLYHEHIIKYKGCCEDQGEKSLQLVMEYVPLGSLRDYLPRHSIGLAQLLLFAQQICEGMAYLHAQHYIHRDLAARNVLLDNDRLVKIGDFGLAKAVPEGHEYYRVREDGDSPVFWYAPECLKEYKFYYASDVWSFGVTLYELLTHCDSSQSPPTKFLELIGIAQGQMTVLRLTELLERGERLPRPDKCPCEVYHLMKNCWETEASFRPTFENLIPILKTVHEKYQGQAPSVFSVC
The target in assay [10] is T2, Tyrosine-protein kinase receptor TYRO3 (Homo sapiens) (UniProt Q06418).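 Also: reported percentages are averaged inhibition values of TYRO3 kinase activity.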
T2 sequence (whole entry): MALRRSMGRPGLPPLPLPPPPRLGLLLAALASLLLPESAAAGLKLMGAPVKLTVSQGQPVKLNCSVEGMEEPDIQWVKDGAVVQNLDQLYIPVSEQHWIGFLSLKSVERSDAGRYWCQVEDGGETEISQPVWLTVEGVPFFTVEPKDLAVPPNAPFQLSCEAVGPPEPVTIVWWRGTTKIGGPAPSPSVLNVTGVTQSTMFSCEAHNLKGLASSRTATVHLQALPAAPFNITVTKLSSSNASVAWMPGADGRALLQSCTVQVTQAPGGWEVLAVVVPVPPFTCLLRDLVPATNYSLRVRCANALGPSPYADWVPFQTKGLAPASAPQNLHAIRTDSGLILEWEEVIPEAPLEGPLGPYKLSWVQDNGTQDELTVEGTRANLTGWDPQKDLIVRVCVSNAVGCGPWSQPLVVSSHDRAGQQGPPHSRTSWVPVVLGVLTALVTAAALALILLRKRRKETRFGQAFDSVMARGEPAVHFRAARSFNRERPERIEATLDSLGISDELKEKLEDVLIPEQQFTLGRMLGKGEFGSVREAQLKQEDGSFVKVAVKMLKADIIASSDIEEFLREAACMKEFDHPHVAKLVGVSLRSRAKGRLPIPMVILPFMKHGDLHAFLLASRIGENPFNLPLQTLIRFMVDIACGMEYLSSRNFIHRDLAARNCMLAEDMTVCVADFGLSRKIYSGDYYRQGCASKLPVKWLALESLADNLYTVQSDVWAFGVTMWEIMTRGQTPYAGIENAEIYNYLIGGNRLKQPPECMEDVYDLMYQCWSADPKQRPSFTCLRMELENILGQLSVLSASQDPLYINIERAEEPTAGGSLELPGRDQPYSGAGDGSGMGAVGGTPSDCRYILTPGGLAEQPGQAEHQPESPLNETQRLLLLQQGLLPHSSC
As to conditions: at 0.1 µM.

Sequence of Tyrosine-protein kinase Fgr (Homo sapiens) (P09769 2-529 limits assumed): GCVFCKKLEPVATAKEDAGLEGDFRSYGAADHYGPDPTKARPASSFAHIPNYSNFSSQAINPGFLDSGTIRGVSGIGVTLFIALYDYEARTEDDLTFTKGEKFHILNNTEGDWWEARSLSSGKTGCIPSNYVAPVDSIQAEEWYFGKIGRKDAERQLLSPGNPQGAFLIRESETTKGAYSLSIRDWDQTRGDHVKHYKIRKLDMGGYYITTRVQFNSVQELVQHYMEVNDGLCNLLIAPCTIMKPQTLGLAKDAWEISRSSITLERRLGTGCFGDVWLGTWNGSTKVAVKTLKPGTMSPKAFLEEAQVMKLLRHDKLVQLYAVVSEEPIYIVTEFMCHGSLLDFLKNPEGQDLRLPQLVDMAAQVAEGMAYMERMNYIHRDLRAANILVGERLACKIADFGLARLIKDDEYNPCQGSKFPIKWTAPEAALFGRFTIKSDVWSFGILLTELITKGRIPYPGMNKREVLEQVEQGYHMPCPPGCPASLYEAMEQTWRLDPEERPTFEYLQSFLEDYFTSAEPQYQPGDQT
Sequence of Vascular endothelial growth factor receptor 1 (Homo sapiens) (P17948 whole entry): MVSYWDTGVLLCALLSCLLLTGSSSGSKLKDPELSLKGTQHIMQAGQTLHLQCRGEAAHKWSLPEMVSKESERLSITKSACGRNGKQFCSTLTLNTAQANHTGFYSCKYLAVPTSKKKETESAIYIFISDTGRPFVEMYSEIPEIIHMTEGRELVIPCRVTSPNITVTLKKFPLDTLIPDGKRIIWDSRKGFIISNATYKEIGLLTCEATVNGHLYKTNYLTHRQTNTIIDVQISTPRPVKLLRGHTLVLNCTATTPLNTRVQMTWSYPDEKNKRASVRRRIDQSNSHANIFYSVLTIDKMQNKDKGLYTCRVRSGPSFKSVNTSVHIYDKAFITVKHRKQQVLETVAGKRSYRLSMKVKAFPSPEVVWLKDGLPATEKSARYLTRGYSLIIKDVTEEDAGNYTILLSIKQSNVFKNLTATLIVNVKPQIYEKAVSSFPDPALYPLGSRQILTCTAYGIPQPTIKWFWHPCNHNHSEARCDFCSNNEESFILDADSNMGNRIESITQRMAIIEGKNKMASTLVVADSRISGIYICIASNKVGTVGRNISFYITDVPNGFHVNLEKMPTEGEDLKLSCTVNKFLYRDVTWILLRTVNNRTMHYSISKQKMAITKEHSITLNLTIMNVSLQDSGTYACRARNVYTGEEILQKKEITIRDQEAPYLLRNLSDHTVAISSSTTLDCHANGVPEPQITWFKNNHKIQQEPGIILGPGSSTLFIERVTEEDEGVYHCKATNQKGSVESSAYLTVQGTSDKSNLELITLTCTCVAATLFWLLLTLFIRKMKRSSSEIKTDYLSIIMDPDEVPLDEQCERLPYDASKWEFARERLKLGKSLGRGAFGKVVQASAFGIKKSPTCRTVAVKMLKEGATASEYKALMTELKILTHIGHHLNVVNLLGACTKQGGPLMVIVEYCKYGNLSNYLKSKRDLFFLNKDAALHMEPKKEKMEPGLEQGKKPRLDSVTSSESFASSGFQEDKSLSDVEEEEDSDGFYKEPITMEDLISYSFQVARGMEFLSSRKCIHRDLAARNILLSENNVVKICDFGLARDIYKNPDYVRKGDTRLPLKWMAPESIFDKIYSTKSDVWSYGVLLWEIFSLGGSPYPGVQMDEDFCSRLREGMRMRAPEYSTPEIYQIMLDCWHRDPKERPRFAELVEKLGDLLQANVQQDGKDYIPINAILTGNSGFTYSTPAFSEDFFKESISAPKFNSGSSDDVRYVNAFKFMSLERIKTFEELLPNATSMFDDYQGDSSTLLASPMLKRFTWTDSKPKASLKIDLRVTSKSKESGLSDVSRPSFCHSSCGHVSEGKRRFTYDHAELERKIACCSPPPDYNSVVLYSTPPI
Sequence of Fibroblast growth factor receptor 4 (Homo sapiens) (P22455 22-802 limits assumed): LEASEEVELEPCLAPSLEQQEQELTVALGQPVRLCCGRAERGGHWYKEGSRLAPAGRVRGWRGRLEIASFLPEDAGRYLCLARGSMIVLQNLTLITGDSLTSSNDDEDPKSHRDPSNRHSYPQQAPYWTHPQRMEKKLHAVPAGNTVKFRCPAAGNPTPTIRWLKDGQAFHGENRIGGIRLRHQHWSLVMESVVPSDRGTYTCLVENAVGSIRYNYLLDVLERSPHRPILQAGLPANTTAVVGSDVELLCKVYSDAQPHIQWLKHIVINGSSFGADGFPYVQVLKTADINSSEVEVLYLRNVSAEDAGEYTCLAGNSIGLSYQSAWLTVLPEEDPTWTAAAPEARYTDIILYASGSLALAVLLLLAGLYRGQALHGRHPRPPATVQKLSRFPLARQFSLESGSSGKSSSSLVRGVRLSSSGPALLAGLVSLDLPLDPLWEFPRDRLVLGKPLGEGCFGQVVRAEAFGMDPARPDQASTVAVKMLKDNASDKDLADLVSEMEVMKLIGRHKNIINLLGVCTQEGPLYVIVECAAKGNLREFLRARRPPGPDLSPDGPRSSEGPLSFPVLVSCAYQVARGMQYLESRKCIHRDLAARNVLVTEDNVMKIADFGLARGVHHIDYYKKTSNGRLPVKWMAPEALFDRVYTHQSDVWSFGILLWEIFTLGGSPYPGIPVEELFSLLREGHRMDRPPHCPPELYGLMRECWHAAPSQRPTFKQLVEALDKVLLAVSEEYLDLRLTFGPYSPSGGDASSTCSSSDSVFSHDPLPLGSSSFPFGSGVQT

Regarding `O=C(O[C@H]1CN[C@H](C#Cc2cc3ncnc(Nc4ccc5c(ccn5Cc5cc(F)ccc5F)c4)c3s2)C1)N1CCOCC1`, the inhibition (in general, the relative decrease from the control value, in per cent) is 1.82% in assay [1]; 2.14% in [2]; 2.6% in assay [3]; 0.98% in [4]; -0.89% in assay [5]; 1.02% in assay [6]. The inhibition in [7] is 2.83%; in assay [8] it was -5.8%; in assay [9], -1.34%; in assay [10], 2.07%.

For the compound `O=C(Nc1n[nH]c2nnc(-c3cccnc3)cc12)C1CC1`, the inhibition in assay [1] is -0.33%; in [2], 2.57%; in assay [3], 2.95%; in assay [4], 0.7%; in assay [5], 0.07%; in assay [6] it was -0.64%. The inhibition is 1.54% in assay [7], 0.49% in [8], 2.04% in assay [9] and -0.64% in [10].

Turning to `Cn1c(-c2nonc2N)nc2cnccc21`, the inhibition in [1] is 1.93%; in assay [2], 2.79%; in assay [3], 3.33%; in [4] it was 1.36%; in assay [5], 1.68%; in [6], 4.49%. Also, the inhibition in [7] was 1.55%; in [8], 1.71%; in assay [9], -2.34%; in assay [10] it was 1.78%.

Consider `COc1cccc(-n2ncc3c(N/N=C/c4ccc(C(=O)NCCN(C)C)cc4)ncnc32)c1`, for which the inhibition worked out at 4.18% in assay [1]; 47.4% in [2]; 82.1% in [3]; 8.45% in assay [4]; 37.3% in [5]; 14% in [6]. Besides, the inhibition came to 54.9% in assay [7], 30.8% in assay [8], 5.84% in assay [9] and 16.6% in assay [10].

As to `Cc1c2ccc(N(C)c3ccnc(Nc4cccc(S(N)(=O)=O)c4)n3)cc2nn1C`, the inhibition in [1] is 26.4%; in [2], 26%; in [3] it was 64.7%; in [4], 52.8%; in assay [5], 94%; in assay [6] it was 2.48%. Besides, the inhibition in assay [7] was 15%; in assay [8] it was -0.8%; in assay [9] it was -3.19%; in assay [10] it was 3.74%.

Regarding `CCn1c(-c2nonc2N)nc2cncc(C(=O)NCCNC)c21`, the inhibition in assay [1] was determined as 1.09%; in assay [2] it was 1.3%; in assay [3], 4.66%; in assay [4], 2.02%; in assay [5], 3.5%; in assay [6], 0.34%. The inhibition was 4.29% in [7], -3.83% in assay [8], -3.99% in assay [9] and 3.7% in assay [10].

Take `CCS(=O)(=O)c1ccc(OC)c(Nc2ncc(-c3cccc(C(C)=O)c3)o2)c1`: the inhibition worked out at 3.95% in [1]; 13.2% in assay [2]; 44.4% in assay [3]; 3.88% in assay [4]; 17.2% in [5]; 19.1% in assay [6]. The inhibition in assay [7] was 69.8%; in assay [8] it was 55.7%; in assay [9], -1.19%; in assay [10] it was 5.67%.

`N#Cc1ccc2c(-c3ccnc(NC4CC4)n3)c(-c3ccc(F)cc3)nn2c1`: the inhibition in [1] is -0.59%; in assay [2] it was 1.68%; in assay [3], 1.53%; in assay [4] it was 1.23%; in assay [5] it was 3.07%; in assay [6], 0.32%. Further, the inhibition in [7] was -2.7%; in [8], -5.78%; in assay [9] it was -2.44%; in [10], -1.24%.

With `Nc1nonc1-c1nc2cnccc2n1C1CC1`, the inhibition in assay [1] was 0.52% and -2.65%; in [2], 1.63% and 3.54%; in assay [3], 4.78% and 2.49%; in assay [4], 2.44% and 2.46%; in assay [5] it was 7.3% and 7.59%; in assay [6], -0.66% and 0.33%. The inhibition in [7] was 4.5% and 3.82%; in assay [8] it was 2.73% and -0.79%; in assay [9], -1.02% and -1.56%; in assay [10], 1.66% and 1.58%.

In the case of `Nc1nccc(-c2c(-c3ccc(F)cc3)ncn2C2CCNCC2)n1`, the inhibition in [1] was -0.1% and 1.64%; in assay [2], -0.15% and 1.9%; in [3] it was 4.65% and 8.7%; in assay [4] it was -0.52% and 1.63%; in assay [5], -0.59% and 2.14%; in [6] it was -1.21% and 1.71%. Moreover, the inhibition in assay [7] is -2.93% and 1.86%; in assay [8], -8.75% and 1.68%; in assay [9], 2.68% and 1.47%; in [10], -2.12% and 1.7%.

In the case of `COc1c(C(N)=O)cc(-c2ccc(Cl)cc2)cc1-c1ccc(S(N)(=O)=O)cc1`, the inhibition in [1] was 2.25%; in assay [2], 0.21%; in assay [3] it was 2.86%; in assay [4], -0.38%; in assay [5], 2.07%; in assay [6] it was 1.63%. In addition, the inhibition in assay [7] was 3.25%; in [8], -1.44%; in [9] it was -6.53%; in assay [10], 2.09%.

For the compound `COc1ccc(-c2nn3ncccc3c2-c2ccnc(Nc3ccc(F)c(F)c3)n2)cc1`, the inhibition in [1] stood at 0.82%; in assay [2], 20.4%; in assay [3], 60.8%; in [4], 2.48%; in assay [5], 6.3%; in [6], 2.32%. The inhibition in assay [7] was 4.16%; in [8] it was 4.75%; in assay [9], -1.25%; in [10], 3.56%.

For the compound `Fc1ccc(Nc2nccc(-c3c(-c4ccc(C(F)(F)F)cc4)nn4ncccc34)n2)cc1F`, the inhibition is 3.24% in assay [1]; -0.18% in assay [2]; 4.23% in assay [3]; 1.95% in assay [4]; 4.12% in assay [5]; 1.11% in assay [6]. For the same compound, the inhibition in assay [7] was 4.52%; in [8] it was 0.57%; in assay [9] it was -3.25%; in assay [10], 3.71%.

As for `CCS(=O)(=O)c1ccc(OC)c(Nc2ncc(-c3cccc(F)c3)o2)c1`, the inhibition came out at 17.6% in assay [1]; 40.2% in assay [2]; 76.2% in assay [3]; 14.2% in assay [4]; 55.3% in assay [5]; 23.3% in assay [6]. Moreover, the inhibition in assay [7] was 74.5%; in [8], 17.6%; in assay [9] it was -2.12%; in assay [10], 6.63%.

Take `CNC(=O)c1sc(-n2cnc3cc(OC)c(OC)cc32)cc1OCc1ccccc1C(F)(F)F`: the inhibition in assay [1] turned out to be 1.34%; in assay [2], 4.08%; in assay [3], 10.1%; in assay [4], 1.22%; in assay [5], 0.98%; in assay [6], 2.13%. Moreover, the inhibition in [7] was 3.19%; in assay [8], -3.62%; in [9], -3.45%; in assay [10], 1.67%.

On to `CS(=O)(=O)CCNCc1ccc(-c2ccc3ncnc(Nc4ccc(OCc5ccccc5)cc4)c3c2)o1`, for which the inhibition in assay [1] turned out to be 0.38%; in [2], 5.33%; in [3], 20.1%; in [4], 2.38%; in assay [5] it was 2.68%; in assay [6], 2.34%. In addition, the inhibition was 6.62% in assay [7], -1.19% in assay [8], -2.79% in assay [9] and 3.45% in [10].
